Results as given in PubChem BioAssay (NCATS).
Inconclusive results are not listed. The source made the active and inactive calls. Calls come from the whole dose curve; as a rule, active = well fitted cell-killing curve with a large enough effect; inconclusive = small, poorly fitted or top-dose-only effect, or effect the other way; inactive = no such curve, though single readings can be large or run the other way.

test: Viability qHTS for spleen associated tyrosine kinase inhibitor (SYKi) naive MV4-11 cells (AID 1963823); details: MV4-11 AML viability, CellTiter-Glo luminescence, 72 h; series mostly up to 45 µM; viability (% of control): at the top concentration; note: nearly all actives have a fitted effect of over 40% in size
Source text: Department of Medicine, Hematology/Oncology
University Hospital Frankfurt, Germany.
Trials have shown promising clinical activity of the selective SYK inhibitor entospletinib in patients with high expressing HOXA9/MEIS1 acute leukemias. As the development of resistance mechanisms is a common problem in the use of targeted drugs, we performed a chemical library screen to identify drug sensitivities in SYK inhibitor resistant AML cells. […] Glucocorticoids are potent immunosuppressants which work in part by inhibiting the transcription of cytokine genes.
Described herein is a viability screen to look for activity in the SYK inhibitor naive cell line against four NCATS compound libraries (MIPE 5.0, NPC, NPACT, and Kinase) totaling 11372 compounds. Active hits were reacquired for confirmation and further secondary assay testing.
SEQUENCE No. (e.g., 1, 2, 3, etc.); […] (e.g., Cells, Incubation, Reagent, etc.); VALUE; DESCRIPTION.
1; Media; 2uL; white, solid-bottom Corning assay plate.
2; Compounds; 23nL; Echo acoustic dispenser.
3; Cell; 5uL; 500 cells per well.
4: Incubation; 72hr; 37 C, 5% CO2, 95% humidity.
5; Reagent; 3uL; CellTiter-Glo reagent (Promega).
6; Incubation; 10min; room temperature.
7; Detection; Luminescence; ViewLux plate reader (PerkinElmer).
NOTES (numbers refer to Sequence numbers above
1. Quantitative high-throughput screening (qHTS) of small molecule compounds was conducted on naive SYKi MV4-11 cell line.
2. Twenty-three nanoliter of small molecule compounds were added to each assay plates using the Echo acoustic dispenser (Beckman Coulter).
3. Cells were seeded into the assay plates at a final density of 500 cells in 5uL of media per well using the Multi-drop Combi dispenser.
4. Plates were covered with stainless steel gasketed lids and incubated for 72 hours at standard cell culture conditions.
5. Viability was assessed by adding 3uL of CellTiter-Glo detection reagent (Promega).
6. Plates were covered with gasket lids and incubated for 10 minutes at room temperature.
7. Luminescence was measured on a ViewLux plate reader (PerkinElmer).
Potency is the fitted concentration of half-maximal effect.

Compound | viability (% of control) | Potency
CN1[C@H]2C[C@H](OC(=O)[C@H](CO)c3ccccc3)C[C@@H]1[C@@H](O)C2 | 88% (inactive) | –
N#Cc1ccccc1-c1cc(-c2ccccn2)cn(-c2ccccc2)c1=O | 24.3% (inactive) | –
CC[N+]1(CC)CCC(OC(=O)C(O)(c2ccccc2)c2ccccc2)C1 (stereo not given) | 70.3% (inactive) | –
CC(C)N(CCNC(=O)CN1CCCC1=O)C(C)C | 79.9% (inactive) | –
CCCCCCCCCC(CC)c1ccc(S(=O)(=O)O)cc1 (stereo not given) | – | 7700 nM (active)
CC(=O)[C@H]1CC[C@H]2[C@@H]3CC[C@H]4C[C@](C)(O)CC[C@]4(C)[C@H]3CC[C@]12C | 68.3% (inactive) | –
C/C=C(\C)C(=O)OC1CC2C(C)(C)OC(=O)CC(OC(C)=O)C2(C)C2CC(OC(=O)C(C)C)C3(C)C(c4ccoc4)CC4OC43C12C (stereo not given) | 63.9% [at 17.3 µM] (inactive) | –
O=C(O)c1ccnc2cc(C(OCCN3CCCCC3)c3ccccc3Cl)[nH]c12 (stereo not given) | 88.4% (inactive) | –
CN1[C@H]2CC(O)C[C@H]1[C@H]1O[C@H]12 (stereo not given in full) | 89.2% (inactive) | –
COc1ccc2c3c1O[C@H]1[C@@H](O)C=C[C@H]4[C@@H](C2)N(C)CC[C@@]341 | – | 37800 nM (active)
C=CC(C)(O)CC/C=C(\C)C(=O)O[C@H]1[C@H](O)[C@@H](CO)O[C@@H](OC(=O)[C@]23CCC(C)(C)CC2C2=CCC4[C@@]5(C)CC[C@H](O[C@@H]6O[C@H](CO[C@@H]7OC[C@H](O)[C@H](O)[C@H]7O[C@@H]7OC[C@@H](O)[C@H](O)[C@H]7O)[C@@H](O)[C@H](O)[C@H]6O)C(C)(C)C5CC[C@@]4(C)[C@]2(C)CC3)[C@@H]1OC1OC(C)C(O[C@@H]2OC[C@@H](O)[C@H](O[C@@H]3OC[C@@H](O)[C@H](O)[C@H]3O)[C@H]2O)C(O)C1O (stereo not given in full) | 65.2% [at 9.25 µM] (inactive) | –
O=[N+]([O-])/N=C1\NCCN1Cc1ccc(Cl)nc1 | 76.9% (inactive) | –
C=CC(C)(C)c1[nH]c2c(CC=C(C)C)cc(CC=C(C)C)cc2c1C[C@@H]1NC(=O)[C@H](C)NC1=O | 81.8% (inactive) | –
Oc1ccc2c3c1O[C@H]1[C@@H](O)C=C[C@H]4[C@@H](C2)NCC[C@@]341 | 68.8% [at 91.9 µM] (inactive) | –
C[C@]12CC[C@H](O)C[C@H]1CC[C@@H]1[C@@H]2[C@H](O)C(=O)[C@]2(C)[C@@H](c3ccc(=O)oc3)CC[C@]12O | – | 10.3 nM (active)
Cc1sc2c(c1C)C(c1ccc(Cl)cc1)=N[C@@H](CC(N)=O)c1nnc(C)n1-2 | – | 83.3 nM (active)
CN1CCC(O)(c2ccc(F)cc2)C(C(=O)c2ccc(F)cc2)C1 (stereo not given) | 74.5% (inactive) | –
NC(=O)CN1CCCC1=O | 77.5% (inactive) | –
C[C@H]1O[C@@H](O[C@H]2C[C@@H](O)[C@]3(CO)C4C(CC[C@]3(O)C2)[C@@]2(O)CC[C@H](C3=CC(=O)OC3)[C@@]2(C)C[C@H]4O)[C@@H](O)[C@@H](O)[C@H]1O (stereo not given in full) | – | 172 nM (active)
C[C@]12CC[C@H]3[C@@H](CCC4=CC(=O)CC[C@@H]43)[C@@H]1CC[C@@H]2O | 63.4% (inactive) | –

Compound | viability (% of control) | Potency
C/C(=C\c1csc(C)n1)[C@@H]1C[C@@H]2O[C@@H]2CCC[C@H](C)[C@H](O)[C@@H](C)C(=O)C(C)(C)[C@@H](O)CC(=O)O1 | – | 5.2 nM (active)
Cc1[nH]nc2ccc(-c3cncc(OC[C@@H](N)Cc4c[nH]c5ccccc45)c3)cc12 | – | 46.8 nM (active)
C=C(C)[C@@H]1CCC(C)=C[C@H]1c1c(O)cc(CCCCC)cc1O | – | 20900 nM (active)
CO[C@@H]1C[C@H](O[C@H]2CC[C@@]3(C)C(CCC4C3CC[C@]3(C)[C@@H](C5=CC(=O)OC5)[C@@H](OC(C)=O)CC43O)C2)O[C@H](C)[C@@H]1O[C@H]1O[C@H](CO[C@@H]2O[C@H](CO)[C@@H](O)[C@H](O)[C@H]2O)[C@@H](O)[C@H](O)[C@H]1O (stereo not given in full) | – | 310 nM (active)
CCN1CCCC1CNC(=O)C(O)(c1ccccc1)c1ccccc1 (stereo not given) | 71.2% (inactive) | –
COC1C(O)C(C)OC(OC2C(CO)O[C@@H](O[C@@H]3CC4CCC5C(CC[C@]6(C)[C@@H](C7=CC(=O)OC7)CC[C@]56O)[C@@]4(C)[C@H](OC(C)=O)C3)C(O)C2O)C1O (stereo not given in full) | – | 2430 nM (active)
CCN1C[C@]2(COC)[C@H](O)C[C@H](OC)[C@]34[C@@H]5C[C@]6(O)[C@H](OC(=O)c7ccccc7)[C@@H]5[C@@](O)([C@H]([C@H](OC)[C@H]23)[C@@H]14)[C@@H](O)[C@@H]6OC | 93.8% (inactive) | –
NCC(O)c1ccc(O)cc1 (stereo not given) | 84.8% (inactive) | –
CCC1(C2=NCCN2)Cc2ccccc2O1 (stereo not given) | 81.4% (inactive) | –
C[C@]12CC[C@H]3[C@@H](CCC4=C/C(=N/OCC(=O)O)CC[C@@]43C)[C@@H]1CC[C@@H]2O | 86.4% (inactive) | –
CC[C@H]1/C=C\C=C/C[C@@H](C)[C@H](O)[C@@](C)(O)C(=O)[C@@H](C)[C@H](O)[C@@H](C)C(=O)[C@@H](C)[C@H](O)[C@@H](C)/C=C\C(=O)O[C@@H]2[C@H](C)[C@H](CC1)O[C@]1(CC[C@H](C)[C@H](C[C@@H](C)O)O1)[C@H]2C | – | 9.2 nM (active)
COc1ccc2c(c1)/C(=C/c1cnc[nH]1)C(=O)N2 | – | 461 nM (active)
C[C@@H](CN1CCC2(CC1)C(=O)NCN2c1cccc(F)c1)NC(=O)c1ccc(Br)cc1 | – | 16400 nM (active)
Cc1cccc(NC(=O)c2ccc(C(F)(F)F)cc2C(=O)O)n1 | 75.8% (inactive) | –
CC(=O)O[C@@H]1CC2C(C)(C)C(=O)C=C[C@]2(C)C2CC[C@]3(C)C(=CC(=O)O[C@H]3c3ccoc3)[C@@]21C (stereo not given in full) | – | 11600 nM (active)
CC1=C[C@H]2O[C@@H]3[C@H](O)[C@@H](O)[C@](C)([C@@]2(CO)C[C@@H]1O)[C@]31CO1 | – | 820 nM (active)
Cc1cn(C[C@H](N)C(=O)O)c(=O)n(Cc2cc(-c3ccccc3)sc2C(=O)O)c1=O | 95.4% (inactive) | –
CO/C1=C/C(C)=C\[C@@H](C)[C@@H](O)[C@@H](C)C/C(C)=C\C=C/[C@H](OC)[C@@H]([C@@H](C)[C@@H](O)[C@H](C)[C@@]2(O)C[C@@H](O)[C@H](C)[C@@H](C(C)C)O2)OC1=O | – | 22.1 nM (active)
COc1nn(CSP(=S)(OC)OC)c(=O)s1 | – | 38600 nM (active)
CC1=C(O)C(=O)C=C2C1=CC=C1[C@@]2(C)CC[C@@]2(C)[C@@H]3C[C@](C)(C(=O)O)CC[C@]3(C)CC[C@]12C | – | 590 nM (active)
